From PubChem BioAssay (NCI) come the findings set out here.

Structures are written as SMILES. Compounds without any hit were thinned out: in the full panel of roughly 83,000, 20% have a hit.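 Values shown are percent growth following 48 h exposure of cells in 96-well plates to a single concentration of compound; below 10 was considered active.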 Values without a mark were called inactive. The source made the active and inactive calls.

For the test, the system named is M14 melanoma. As to the kind of experiment: NCI-60 one-dose screen, 48 h (100 = growth as untreated, 0 = no growth, -100 = all killed). The note with it: 10 µM.
For the molecule `O=C(COc1cccc(/C=C2\CSc3ccccc3C2=O)c1)c1ccc(Cl)cc1`, the growth was -34.7% (active).

In the case of `CCn1c(CSc2nc3ccccc3c(=O)n2CCc2ccccc2)n[nH]c1=S`, the growth is 88.8%.

As to `COc1ccc2nc3cc(Cl)ccc3c(NCCCNCCO)c2c1`, the growth is -62.8% (active). The result for `Cc1cc(Br)nnc1Br` reads 96.8%.

Take `Cc1ccc(NC(=S)NNC(=S)Nc2ccc(C)cc2)cc1`: the growth was 44.2%.

In the case of `COc1ccc(C2CC(c3cccs3)=NN2c2ccc(S(N)(=O)=O)cc2)cc1` (stereo not drawn), the growth was 78.4%. The result for `CC[N+](CC)=c1ccc2nc3c(cc(NCc4ccccc4)c4ccccc43)oc-2c1` reads -74.4% (active); that for `COC1=CC(=O)OC(c2ccc(OC)cc2)C1` (stereo not drawn), 122%; that for `COc1ccccc1-n1c(-c2csc(NC(C)=O)n2)n[nH]c1=S`, 98%.

Regarding `COc1cc(NC(=O)C2=C(N3CCOCC3)/C(=C/c3ccc(Cl)cc3)CC2)cc(OC)c1OC`, the growth is 97.3%. The result for `C#CC(C)(O)[C@@H]1C[C@H](CC(=O)O)C1(C)C` (stereo partly drawn) reads 105%.

As for `COc1nc2c(c(=O)n1C)CN(c1ccccc1)C(=O)C(C)N2` (stereo not drawn), the growth is 95.3%. For `COc1cc(-c2ccc[nH]2)[nH]c1/C=C1\N=C(C)C(C(=O)NC(C)C)=C1C`, the growth is -1.65% (active). The result for `O=C1c2ccccc2C(=O)N1CCCCNc1ccccc1` reads 98.9%; that for `CC(C)c1ccc(C(C)C(=O)N(CC2=C(C(C)c3ccccn3)c3ccccc3C2)C(C)C)cc1` (stereo not drawn), 48.1%. The result for `Cc1ccc(C)c(COc2cc(NC(=O)c3ccc4c(c3)OCO4)ccc2N(C)S(C)(=O)=O)c1` reads -34.2% (active); that for `Cc1cc(NC(=O)c2ccc(C)c(Nc3nccc(-c4cccnc4)n3)c2)cc(-n2cnc(C)c2)c1`, 30.9%; that for `COc1ccc(C2CC(c3cc(OC)c(OC)c(OC)c3)=NN2)cc1` (stereo not drawn), 92.6%. Turning to `CC1OC2CC(=O)OC2C2=C1C(=O)c1c(O)c3c(c(O)c1C2=O)C1CC(O)C3(O)C(C)O1` (stereo not drawn), the growth is -76.7% (active). Regarding `Nc1ncc(-c2cnn(C3CCNCC3)c2)cc1-c1nc2ccccc2o1`, the growth is -88.7% (active). Consider `CCCCCCCCCCCC[n+]1c(C)cc(N)c2ccccc21`, for which the growth was -33.5% (active). For `COc1ccc(-c2nn(-c3cccc(Cl)c3)cc2/C=C2\NC(=S)N(c3ccc(Cl)cc3)C2=O)cc1`, the growth is 4.39% (active).

In the case of `CC(=O)Nc1cc2c(cc1Cl)Cc1cc(Cl)ccc1-2`, the growth is 106%. As for `COC(=O)CC[C@@H](C)[C@H]1CC[C@H]2[C@@H]3CC[C@@H]4C[C@H](O)CC[C@]4(C)[C@H]3C[C@H](O)[C@]12C`, the growth is 102%. Regarding `O=C1NC(=O)c2c(CCCSc3nc4ccccc4c(=O)n3CCc3ccccc3)cccc21`, the growth was 98.1%. For `Cc1ccc(C2=NN(c3ccc(S(C)(=O)=O)cc3)C(=O)CC2)cc1`, the growth is 10.2%.

For the molecule `CCOC(=O)Cn1c(=O)c2sc3ncccc3c2n2nnc(-c3ccccc3)c12`, the growth is 99%.

With `c1ccc(CCCCc2ccc3ccccc3n2)cc1`, the growth was 98.1%. For the molecule `COc1ccc(-c2nn(-c3cccc(Cl)c3)cc2-c2c(C#N)c(=O)n3[nH]c(-c4ccccc4)nc3c2C#N)cc1`, the growth was 109%. The result for `COc1ccc2c(c1)C(=O)/C(=C/c1cccc(OCC(=O)c3ccc([N+](=O)[O-])cc3)c1)CO2` reads 8.08% (active); that for `NC(N)=N/N=C(\c1ccccc1)C(O)c1ccccc1` (stereo not drawn), 97.3%; that for `COc1ccc2c(c1)C(CC(=O)NN)CCC2` (stereo not drawn), 104%. Regarding `Cc1cc(=O)n2nnc3cc(C(F)(F)F)ccc3n12`, the growth was 113%. For the molecule `NS(=O)(=O)c1ccc(N2N=C(c3ccccc3)CCC2=O)cc1`, the growth is 100%.

Regarding `COc1cc(C2CC(c3ccccc3)=NN2C(C)=O)cc(OC)c1OC` (stereo not drawn), the growth is 29.7%. The result for `CSc1ccc(-c2cc(-c3ccc(NC(=O)CCCN4CCCC4)cc3)nc(-c3ccc(NC(=O)CCCN4CCCC4)cc3)c2)cc1` reads 88.4%; that for `CC(C1=C(CN(C(=O)Cc2cn(-c3ccccc3)nc2-c2ccc(Cl)cc2)C(C)C)Cc2ccccc21)c1ccccn1` (stereo not drawn), 64.7%; that for `O=C1OC(C(Cl)(Cl)Cl)OC1C(Cl)(Cl)Cl` (stereo not drawn), 99%.
